Inconclusive results are not listed. Calls of active or inactive are those of the source. Calls follow the shape of the dose curve; as a rule, active = well fitted inhibition curve with a large enough effect; inconclusive = small, poorly fitted or top-dose-only effect; inactive = no such curve, though single readings can be large or run the other way.
Experiment: qHTS for Inhibitors of the Aldehyde Dehydrogenase Family (ALDH1A2, ALDH1A3, ALDH2, ALDH3A1) (AID 2061307); also: nearly all actives have a fitted effect of over 50% in size; as to Potency: test system not described further here
Details: ALDH inhibition qHTS; series mostly up to 50.3 µM; activity change, negative = inhibition: at the top concentration
% is scaled to controls: 0 for no effect and ±100 for the full control effect; potency is read from the fitted curve at half-maximal effect.

Structure (SMILES)	activity change, negative = inhibition	Potency
CC(C)CCn1c(O)c(N=NC(=O)c2cccnc2)c2ccccc21	3.64% (inactive)	
O=C(Nc1cccnc1Cl)c1cc(-c2cccc(Cl)c2)on1	-20.9% [at 34.4 µM] (inactive)	
O=C(Nc1cc(S(=O)(=O)N2CCOCC2)ccc1N1CCCCC1)c1cc(-c2ccccn2)nc2ccccc12	-18.7% (inactive)	
CN1CCN(c2ccc3ncc(Nc4ccc(Cl)c(C(F)(F)F)c4)n3n2)CC1		28.2 µM (active)
CC(=O)c1cc2c(cc1NC(=O)c1cnn(-c3ccc(F)cc3F)c1)OCO2	-13.3% [at 34.4 µM] (inactive)	
Cc1noc(C)c1-c1cncc(C(=O)NCc2cccnc2)c1	-8.96% (inactive)	
Cc1ccc(NC(=O)Cc2c(C)nn(C)c2C)cc1F		10 µM (active)
CCOc1ccc(CCNC(=O)c2cc3occc3[nH]2)cc1OCC	-25.9% (inactive)	
CCN(CC)S(=O)(=O)c1ccc(NC(=O)c2ccc(CN3CCc4ccccc4C3)cc2)cc1	36.6% (inactive)	
C[S+](=O)([O-])c1ccc(-c2nnc3ccc(C(=O)NCc4cccs4)cn23)cc1	-9.17% [at 34.4 µM] (inactive)	
O=C(c1cccc(F)c1)N1CCCC2(CCN(C(c3ccccc3)c3ccccc3)C2)C1 (stereo unspecified)	-79.3% (inactive)	
Cc1c2c(=O)n(-c3ccccc3)[nH]c2cc(=O)n1Cc1ccccn1	-29% (inactive)	
O=C(c1ccc(Cl)cc1)c1no[n+]([O-])c1C(=O)c1ccc(Cl)cc1		7.98 µM (active)
COc1ccc(CCNC(=O)c2ccc3nnc(-c4ccc([S+](C)(=O)[O-])cc4)n3c2)cc1	-48.3% [at 34.4 µM] (inactive)	
Cc1cc(Br)c2c(c1)/C(=C\C(=O)c1cccs1)C(=O)N2		2.52 µM (active)
CC(C)(C)OC(=O)NC1CCN(c2nc(Br)cs2)CC1	-8.32% (inactive)	
